# Screening data from PubChem.
# CCHF vOTU inh-1 = CCHFV vOTU protease inhibition; inhibition, % at 11.5 µM; 370,000 tested, 0.55% active; Pep-AMC fluorescence
# Vc quorum ag = induces V. cholerae light production without autoinducers; V. cholerae BH1578 lux reporter, luminescence, 6 h; activation, % at 18.7 µM; 350,000 tested, 0.16% active; in the data active = activation mostly above about 9.7%, no sharp cut-off
# PrPC TRFRET = inhibitors of human cell surface prion protein PrPC; TR-FRET read-out; P04156; AID 720596; inhibition, % at 13.8 µM; 370,000 tested, 0.43% active; in the data active = inhibition above about 24%
# Y pestis TopoI = inhibitors of Yersinia pestis topoisomerase I; Y. pestis Topo-I cleavage product accumulation, plate reader; activity, % at 10 µM; 360,000 tested, 0.064% active; AID 504884; in the data active = activity above about 50%, passing the limit was not always enough
# CCHF vOTU inh-2 = confirmation of CCHF virus vOTU protease inhibitors; shares compounds with CCHF vOTU inh-1; Recombinant CCHFV vOTU, Pep-AMC fluorescence; inhibition, % at 11.5 µM; 1,900 tested, 17% active
# Numbers stand for hits; . = inactive; / = no result shown; ! = not confirmed by another sample. Most compounds without a hit are left out; they make up all but 1.1% or so of the library. Rule as the data show it, unless noted: active = inhibition above about 30%; inactive = the rest.
SMILES,CCHF vOTU inh-1,Vc quorum ag,PrPC TRFRET,Y pestis TopoI,CCHF vOTU inh-2
Cc1cc2c(N)cccc2nn1,111,.,.,.,.
COC(=O)C1=CN(C2CC2)C=C(C(=O)OC)C1c1ccc(C(=O)OC)cc1,.,.,.,.,/
CC1=CC(=O)c2ccccc2C1=O,.,.,.,.,/
O=C(O)c1[nH]c2ccccc2c1C(c1cc(Cl)cc([N+](=O)[O-])c1O)c1c(C(=O)O)[nH]c2ccccc12,45.9,.,.,.,.
COc1cccc(CN(C)C(=O)CSCC(=O)Nc2cc(C)on2)c1OC,.,.,.,.,/
CCCc1nc2c([nH]1)c(=O)n(C)c(=O)n2C,32.3,.,.,.,.
CCC(=O)NC(c1cccs1)c1cc([N+](=O)[O-])c2cccnc2c1O (stereo not drawn),38.2,96.4,.,.,33.0
CCCc1cc(-c2ccc(O)c(OCC)c2)c(C#N)c(N)n1,39,.,.,.,.
CC1=C(C(=O)OCc2ccccc2)C(c2ccccc2Cl)NC(=O)N1C (stereo not drawn),.,.,.,.,/
CCCCc1c(-c2ccccc2OC)ncn1CCc1ccccc1Cl,31,/,.,/,.
O=C(NC1=C(NC2CCS(=O)(=O)C2)C(=O)c2ccccc2C1=O)c1ccccc1 (stereo not drawn),71,.,.,.,69
CCOC(=O)C1CCCN(C(=O)c2cccc(S(=O)(=O)N(Cc3ccccc3)c3ccccc3OC)c2)C1 (stereo not drawn),36,.,.,.,.
CC(=O)c1ccc(NC(=O)CSc2nc(C3CC3)nc3ccccc23)cc1,.,.,.,.,/
O=C(CCNC(=O)c1ccc([N+](=O)[O-])cc1)Nc1ccccc1N1CCCC1,.,.,.,.,/
COC(=O)N/N=C/c1cccc(OC(=O)c2ccc3c(c2)OCO3)c1,.,.,.,.,/
COc1ccc(N=Cc2cc(Cl)ccc2O)cc1Cl,.,.,.,.,/
CCOc1ccc(CCN2C(=O)C(=O)N([C@@H](CC(C)C)CN3CCC[C@H]3CN3C(=O)C(=O)NC[C@@H]3Cc3ccc(O)cc3)C[C@@H]2Cc2ccccc2)cc1,30.5,/,.,/,.
CN(Cc1ccccc1)C(=O)OCc1cn(Cc2cccc(F)c2F)nn1,.,/,.,/,/
COCCn1c(SCC(=O)NCC2CCCO2)nc2c(c1=O)SC(C)C2 (stereo not drawn),32,.,.,.,.
Cn1c(Cc2cccs2)nnc1SCC(=O)Nc1ccc2cn[nH]c2c1,31.4,/,.,/,.
CC1=C(SCc2ccccc2)C(=O)c2ccccc2C1=O,103.6,.,.,.,86.6
Cc1nc2cc(NC(=O)N3CCCCC3)ccc2n1C,.,.,.,.,/
CN(C1=C(NC(=O)c2ccc(Cl)cc2)C(=O)c2ccccc2C1=O)c1ccccc1,45,.,.,.,.
CCC(=O)c1cn(CC(=O)Nc2ccccc2)c2ccccc12,.,.,.,.,/
O=C1NC(Cc2ccccc2)c2nc3ccc(F)cc3c(=O)n2-c2ccccc21 (stereo not drawn),.,/,.,/,/
SMILES,CCHF vOTU inh-1,Vc quorum ag,PrPC TRFRET,Y pestis TopoI,CCHF vOTU inh-2
Cc1ccc(-c2c3c(nc4sc(C(N)=O)c(N)c24)CCCC3)o1,.,.,.,.,/
O=C(CCCn1c(=O)oc2ccccc21)N1CCc2ccccc2C1,35,.,.,.,.
O=C(OCC#CCSc1nnc(-c2ccc(Br)cc2)o1)c1cccs1,.,.,.,.,/
CCCc1nc(N)c(C#N)c(-c2ccco2)c1CC,.,.,.,.,/
COc1ccc([N+](=O)[O-])cc1NC(=O)Cc1ccccc1Cl,.,.,.,.,/
O=C1C(Cc2ccccc2)Nc2ncnc(N3CCOCC3)c2N1Cc1ccc(Cl)cc1 (stereo not drawn),31!,.,.,.,.
Oc1c(Br)cc(Br)cc1CNc1cccc2cccnc12,116,.,.,.,.
CCOC(=O)c1sc(NC(=O)CSc2nccc(C)n2)nc1C,.,.,.,.,/
Cc1cccc(C(=O)Nc2ccc(NC(=O)Cc3ccc(Cl)cc3)cc2)c1,.,.,.,.,/
CC(NC(=O)Nc1nccs1)(C(F)(F)F)C(F)(F)F,.,/,.,.,/
Oc1ccc(NCc2cccs2)cc1,87.8,.,.,.,.
O=C(O)CN1C(=O)/C(=C\c2cccc(OCc3ccc(F)cc3)c2)SC1=S,36,.,.,.,.
Cc1ccc(N(C(=O)Cn2nnc(-c3cccs3)n2)C(C(=O)NC2CCCC2)c2ccncc2)cc1 (stereo not drawn),.,.,.,.,/
Cc1ccc(SCC(=O)N2CCN(c3ccccn3)CC2)cc1,.,.,.,.,/
